The record followed here is PubChem BioAssay AID1159606 (Sanford-Burnham Center for Chemical Genomics, 2016).

Usually inhibition stands for the relative decrease from the control value, in per cent.

In all, about 360,000 compounds went through this assay and about 7,300 (2%) were called active. Cut-off read from the data, not from the text of the source: active = inhibition above about 50%; inactive = the rest. Many of the other results were omitted from the sample, so actives are more common in it than they were.

A short description of this experiment: blockers of TWEAK-induced Fn14 reporter activity – luciferase reporter cells, uHTS, primary screen (AID 1159606). The conditions noted are these: TWEAK-stimulated Fn14 reporter cells, luciferase luminescence, 8 h; at 10 µM; hits give high values. For orientation: A reporter such as luciferase makes a cellular process visible.
`CCOC(=O)/C=C/CN(C(=O)OC(C)(C)C)S(=O)(=O)N1CC=CC1`: the inhibition is 8.4% (inactive).
On to `CCCCNC(=O)CSc1nc2ccc(NC(=O)CSc3nnc(COc4ccccc4C)n3C)cc2s1`, for which the inhibition was -37.4% (inactive).
Turning to `Nc1[nH]c(C(=O)c2ccccc2)c(-c2ccc(Br)cc2)c1C(=O)NC1CC1`, the inhibition was -5.57% (inactive).
Turning to `Cc1ccc(CCN2CC(C(=O)O)CC2=O)cc1` (stereo unspecified), the inhibition was -5.87% (inactive).
As for `COc1ccc(CN2C(=O)C(CC(=O)NCCN3CCOCC3)CC(C(=O)N(C(C)C)C(C)C)=C2C)cc1` (stereo unspecified), the figure is 14.2% (inactive); as for `O=C(CSc1nnnn1-c1ccc(O)cc1)c1ccc(F)cc1`, -10.2% (inactive).
As for `Cc1csc(NC(=O)CSc2nc(=O)cc(N)n2-c2ccc(F)cc2)n1`, the inhibition was 27.6% (inactive).
With `COC[C@@H]1NS(=O)(=O)c2ccc(Br)cc2O[C@H]1c1ccccc1`, the inhibition was 6.78% (inactive).
`Cc1cccc(CCNC(=O)Cn2ncc3c([nH]c4ccc(C)cc43)c2=O)c1`: the inhibition is -15.4% (inactive).
`CC1=C(C)CC2C(=O)N(c3cccc4ccccc34)C(=O)C2C1` (stereo unspecified): the inhibition was 11.9% (inactive).
`Clc1ccc(-c2cccc3nccn23)cc1`: the inhibition is -3.21% (inactive).
With `O=C(CN(C(=O)c1csnn1)c1cccc(F)c1)NCc1ccc(F)cc1`, the inhibition is 0.95% (inactive).
As to `Cn1c(N)c(C(=O)COC(=O)/C=C/c2ccc(OC(F)F)cc2)c(=O)n(C)c1=O`, the inhibition was -0.1% (inactive).
In the case of `CCNC(=O)c1cc2c(c(-c3cccc(-c4cncnc4)c3)n1)[C@H](CCO)N(C(C)=O)C2`, the inhibition is -9.64% (inactive).
For `C=CCn1c(=S)[nH]c2scc(-c3ccco3)c2c1=O`, the inhibition was 2.15% (inactive).
Turning to `COc1ccc(-c2csc(Nc3ccccn3)n2)cc1`, the inhibition is 68.4% (active).
With `COc1ccc(C=C(C#N)C#N)c(CSc2ccccn2)c1`, the inhibition is 9.11% (inactive).
Regarding `CC(C)C(C(=O)NC1CCCCC1)N(CC1CCCO1)C(=O)CNS(=O)(=O)c1ccc(F)cc1` (stereo unspecified), the inhibition is 8.87% (inactive).
For the molecule `COc1ccc(N2C(=O)C(O)C2c2ccc(C)cc2)cc1` (stereo unspecified), the inhibition is 6.39% (inactive).
Regarding `COc1ccc(N(CCC(=O)NCCc2ccccc2)S(=O)(=O)c2ccc(C)cc2C)cc1`, the inhibition was -9.44% (inactive).
On to `Brc1ccc(-c2noc(-c3ccccc3)n2)o1`, for which the inhibition is -28% (inactive).
On to `COc1ccc(Cl)cc1S(=O)(=O)N1CCC(O)(c2ccc(Cl)cc2)CC1`, for which the inhibition is -6.82% (inactive).
As for `CCOc1c2ccc(C(=O)NCc3ccc4c(c3)OCO4)cc2nn1C`, the figure is -1.73% (inactive).
`CCc1ccccc1OCC(=O)Nc1nnc(C2CC2)s1`: the inhibition was -23.1% (inactive).
In the case of `COc1cccc(N(CC(=O)NC2CCCCCC2)S(=O)(=O)c2ccccc2)c1`, the inhibition was -34.4% (inactive).
With `CC(CC(=O)O)C(=O)c1ccc(Cl)c([N+](=O)[O-])c1` (stereo unspecified), the inhibition was 0.14% (inactive).
Consider `CCc1nc2c(OCC(N)=O)cccn2c1N(C)C(=O)c1ccc(OC)cc1`, for which the inhibition is -0.65% (inactive).
As for `CC(C)(C)NC(=O)Cn1cnc2cc([N+](=O)[O-])ccc2c1=O`, the figure is 83% (active); as for `CC(C)(C)OC(=O)NCCCCCC(=O)N/N=C/c1coc2ccccc2c1=O`, -1.48% (inactive).
`CSc1ccc(/C=C2\NC(=O)NC2=O)cc1`: the inhibition was -11.1% (inactive).
As for `CC1CCCC(C)N1/N=C/c1ccccc1OC(F)F` (stereo unspecified), the inhibition was -5.12% (inactive).
For the molecule `COc1ccc(CC(=O)NC2CCSc3ccccc32)cc1OC` (stereo unspecified), the inhibition is 2.41% (inactive).
`Cc1ccc(C)c(NC(=O)CSc2nc3c(oc4ccccc43)c(=O)n2-c2ccccc2)c1`: the inhibition was 25.1% (inactive).
As for `Cc1ccc(N2C(=O)CN=C2Nc2nc(C)cc(C)n2)cc1`, the inhibition was 4.62% (inactive).
As to `Cc1noc(C)c1-c1nc(CSc2ccc(Cl)cc2)no1`, the inhibition is -29% (inactive).
As for `Cc1ccc(N2C(=O)CC(Nc3cccc4ccccc34)C2=O)cc1` (stereo unspecified), the inhibition is 51.9% (active).
As for `O=C(CSC(=S)N1CCOCC1)c1ccccc1`, the figure is 71.9% (active); as for `CC(C)CNC(=O)C1(C)CCCN1C(=O)CSc1ccccc1` (stereo unspecified), 24.6% (inactive).
Regarding `NS(=O)(=O)c1cccc(NC(=O)COC(=O)c2cc([N+](=O)[O-])ccc2N2CCCC2)c1`, the inhibition is -16.4% (inactive).
As for `COCCCNC(=O)Cc1ccc(-n2c(C)nc3cccnc32)cc1`, the figure is 84.3% (active); as for `Cc1cc(N/C=C\C(=O)c2ccc(Cl)c(Cl)c2)no1`, -21% (inactive).
Turning to `O=C(O)c1ccccc1CSc1nc2ccccc2s1`, the inhibition is 53.1% (active).
As for `CCNC(=S)NNC(=O)c1ccc2ncccc2c1`, the inhibition is 1.76% (inactive).
As for `CCN(c1ccccc1)S(=O)(=O)c1cc2c(cc1C)n(C)c(=O)c(=O)n2C`, the figure is -4.66% (inactive); as for `O=C(Cn1c(NCCO)nc2ccccc21)c1ccc(Cl)cc1Cl`, 22.5% (inactive); as for `Oc1cc(O)c2c(c1)OC(c1ccc(O)c(O)c1)C(O)C2` (stereo unspecified), -8.69% (inactive).
Regarding `C=CCN1CCN(C(=O)CCCc2ccccc2)CC1`, the inhibition was 86.5% (active).
For `Cc1ccc(N(CC(=O)NC2CCCCC2)C(=O)CCCC(=O)Nc2ccccn2)c(C)c1`, the inhibition was -5.23% (inactive).
With `Cc1nn(-c2ccccc2)c(C)c1NC(=O)COC(=O)c1cc(Cl)ccc1O`, the inhibition was 1.71% (inactive).
For the molecule `O=C(Nc1cc(C(F)(F)F)ccc1Cl)c1cc2nc3c(c(C(F)(F)F)n2n1)CCCC3`, the inhibition was 76.7% (active).
Under `Cc1ccccc1S(=O)(=O)N1[C@@H](c2cccc(Cl)c2)C(C(=O)OC(C)(C)C)=CC[C@H]1c1ccc(Cl)cc1` stands -24.3% (inactive); under `CC(=O)c1ccc(N2CCN(C(=O)CCc3ccccc3)CC2)cc1`, -0.25% (inactive).
Consider `O=C(NCCOc1ccccc1)c1ccccc1`, for which the inhibition was 54.9% (active).
With `COc1ccc(CNC(=O)C[C@H]2C[C@H](C(=O)N3CCOCC3)[C@@]3(CCC4CCCC4)c4[nH]c5ccc(Cl)cc5c4CCN3C2=O)cc1OC`, the inhibition was 60.6% (active).
As for `COC(=O)c1cccc(C(=O)N2CCCC(Nc3ccc4c(c3)OCCO4)C2)c1` (stereo unspecified), the inhibition was 13.2% (inactive).
With `Cc1ccc(CNC(=O)c2cccc3c2C(=O)c2ccc(N4CCC(C)CC4)cc2S3(=O)=O)cc1`, the inhibition is 21% (inactive).
Regarding `OCCC1CN(Cc2cccc(O)c2)CCN1CCc1ccccc1` (stereo unspecified), the inhibition was 15.9% (inactive).
Consider `CSCCC(NC(=O)C1CCC(C)CC1)C(=O)NCc1ccco1` (stereo unspecified), for which the inhibition was -2.99% (inactive).
Regarding `CC(=O)N1CCCc2cc(S(=O)(=O)CCC(=O)N3CCN(c4ccccc4)CC3)ccc21`, the inhibition is -26.2% (inactive).
Under `CC(C)=CCN1CCN(Cc2ccc(Oc3ncccn3)cc2)CC1CCO` (stereo unspecified) stands 14.3% (inactive); under `COc1cccc(N2CCN(C(=O)Nc3ccc4c(c3)NC(=O)CO4)CC2)c1`, 8.92% (inactive).
On to `Cc1nccn1CCC1CCCCN1C(=O)CCc1nnc(-c2ccsc2)o1` (stereo unspecified), for which the inhibition is -14.9% (inactive).
Under `O=C(CSc1nc2ccccc2c(=O)n1-c1ccccc1F)N1CCOCC1` stands 0.72% (inactive); under `Cc1nn(-c2ccccc2)c(C)c1NC(=O)CCl`, 6.77% (inactive); under `Cc1ccc(Cc2c(-c3ccc(C)cc3)nc3c4ccccc4ccn23)cc1`, 57.1% (active).
Consider `C=CCN(CC=C)S(=O)(=O)c1ccc(C(=O)Nc2nc3c(s2)CCc2ccccc2-3)cc1`, for which the inhibition was -34.3% (inactive).
Take `COCCCNC(=O)CNC(=O)c1nn(-c2ccc(OC)cc2)c(=O)c2ccccc12`: the inhibition is 23.9% (inactive).
As for `O=C(CC1CCCCC1)NCc1ccc(F)cc1`, the figure is 7.42% (inactive); as for `CC1=CC(=C(C#N)c2nc3ccccc3s2)C=C(C)N1c1ccc(F)cc1F`, 55.1% (active); as for `CC(OC(=O)CNC(=O)c1ccc(Cl)c([N+](=O)[O-])c1)C(=O)NCc1ccco1` (stereo unspecified), -16.1% (inactive).
As for `Cc1nc(N2CCN(c3ccccn3)CC2)c2c(C)c(C(=O)Nc3ccc(F)cc3)sc2n1`, the figure is 18.8% (inactive).
As for `Cc1ccc(S(=O)(=O)N(CC(=O)Nc2cccc([N+](=O)[O-])c2)Cc2ccc(Cl)cc2)cc1`, the inhibition was 51.2% (active).
Under `CC1(C(=O)O)CCN1C(=O)/C=C/c1ccccc1` (stereo unspecified) stands 4.71% (inactive); under `Cc1cccc(N2CCN(C(=O)COCc3cc(-c4ccc5c(c4)OCO5)on3)CC2)c1C`, -13.9% (inactive); under `CCNC(=O)C1(C)CCN(Cc2ccc(C(=O)OCC)o2)C1` (stereo unspecified), 1.05% (inactive).
With `COCCn1c(C)cc(C(=O)COC(=O)CNC(=O)c2ccco2)c1C`, the inhibition is 5.04% (inactive).
`CC(=O)c1c(C)oc2ccc(NS(=O)(=O)c3ccccc3)cc12`: the inhibition is 21.6% (inactive).
In the case of `CCOC(=O)[C@]12CCCC=C1N(Cc1ccc3c(c1)OCO3)C(=O)[C@H](CC(=O)NCc1cccs1)C2`, the inhibition was 15.5% (inactive).
Under `CC1(C)Oc2ccc3ccc(=O)oc3c2/C(=N/O)C1=O` stands 3.76% (inactive).
Take `O=[N+]([O-])c1ccc(Oc2ccc(F)cc2Br)c2ccncc12`: the inhibition was 69.9% (active).
With `CCCCc1c(-c2ccc(Br)cc2)ncn1CCc1ccccc1OC`, the inhibition is 38.9% (inactive).
`Oc1c(CN2CCN(c3ccc(F)cc3)CC2)cc(Cl)c2cccnc12`: the inhibition was 104% (active).
As for `CCOC(=O)C(=O)C1C(=O)Nc2ccccc21` (stereo unspecified), the inhibition is 6.46% (inactive).
Regarding `CC(C(=O)O)n1cnc2sc3c(c2c1=O)CCCC3` (stereo unspecified), the inhibition is -20.1% (inactive).
Regarding `Cc1c(CCC(=O)O)c(=O)oc2cc(OCc3ccc(Br)cc3)ccc12`, the inhibition was 6.88% (inactive).
`C=CC1=C(C(=O)O)N2C(=O)[C@@H](NC(=O)/C(=N/OCC(=O)O)c3csc(N)n3)[C@H]2SC1`: the inhibition was 75.2% (active).
For the molecule `Oc1c(Cl)cc(Cl)c(Cl)c1Cc1c(O)c(Cl)cc(Cl)c1Cl`, the inhibition is 64% (active).
For `Cc1cnc(NC(=O)Cn2cnc3c2c(=O)n(C)c(=O)n3C)s1`, the inhibition is 6.18% (inactive).
Take `O=C(N/N=C/c1ccccn1)c1cccc(NC(=O)c2ccc(Cl)cc2)c1`: the inhibition is 9.71% (inactive).
Take `CCCc1ccc(S(=O)(=O)N2CCN(C(=O)c3cc(C)on3)CC2)cc1`: the inhibition was 23.6% (inactive).
On to `CC[C@@H]1CC2=C(C(=O)OC(C)(C)O2)[C@@H](CC)O1`, for which the inhibition is 1.77% (inactive).
